Source: PubChem (National Center for Advancing Translational Sciences (NCATS))
This is a sample that favours compounds with a hit; in the whole collection about 19% have one here.
DT40 TDP1 CPT = DT40-hTDP1 cell growth loss with CPT | Potency, µM (highest dose often 46.2 µM), for inactives: at the highest dose activity change, negative = growth inhibition, usual class: inhibitors | chicken DT40 Tdp1-/-;hTDP1 cells + 20 nM CPT, ATP luminescence, 48 h | 12% of 420,000 active; also: nearly all actives have a fitted effect of over 55% in size
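Chicken DT40 Tdp1-/- cells stably complemented with human TDP1 were seeded at 400 cells/well in medium containing 20 nM camptothecin, exposed to pin-transferred compounds, and grown at 37 °C for at least 48 hr. Viability was read as ATP luminescence.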
TDP1 cell noCPT = qHTS for Inhibitors of human tyrosyl-DNA phosphodiesterase 1 (TDP1): qHTS in cells in absence of CPT. Potency, µM (top dose mostly 46.2 µM), inactives show at the highest dose activity change, negative = growth inhibition, hits mostly inhibitors. AID 686978, 2013. 15% of 420,000 active. DT40 Tdp1-/- hTDP1 cells, no CPT, ATP luminescence, 48 h; also: nearly all actives have a fitted effect of over 55% in size
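Readout: luminescence from CellTiter-Glo after 30 min in the dark at RT. Cells: DT40 Tdp1-/- with stable hTDP1, 400/well. Exposure: compounds alone, ≥48 hr, 37 °C.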
HT1080NT lethal = kills 2HG-producing HT-1080-NT fibrosarcoma cells. 1.6% of 360,000 active. HT-1080-NT fibrosarcoma viability, CellTiter-Glo ATP luminescence, 48 h. Potency, µM (highest dose often 46.1 µM), inactives show top-dose activity, negative = less viability, usual class: cytotoxic. AID 686970;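 also: NT is the 2HG producing partner of a matched IDH1 knockdown line; 0% = DMSO-treated cells and -100% = media-only wells without cells; nearly all actives have a fitted effect of over 55% in size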
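Viability of the 2HG-overproducing fibrosarcoma line after 48 hours of compound exposure at 37 degrees C was determined by luminescence with CellTiter-Glo, and concentration-effect curves were then fitted and categorized.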
HT1080 IDH1KD tx = HT-1080 IDH1 knockdown cell toxicity (counter line). Potency, µM (highest dose often 46.1 µM), inactives show top-dose activity, negative = toxicity, usual class: cytotoxic. AID 686971. HT-1080 IDH1 knockdown viability, ATP luminescence, 48 h. 2% of 360,000 active;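 also: 0% = DMSO wells and -100% = cell-free medium wells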
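Cytotoxicity counter-line: IDH1KD HT-1080, 48 h, CellTiter-Glo. Curves classed by r2, magnitude and activity.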
KB-V1 cytotox = kills drug-selected multidrug resistant KB-V1 cells; KB-V1 MDR cells viability, CellTiter-Glo, 72 h; Potency, µM (top dose mostly 46.1 µM), actives largely listed as cytotoxic; 3.4% of 400,000 active; AID 1347076; also: nearly all actives have a fitted effect of over 60% in size
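Following 72 h at 37 degrees C with compound, KB-V1 cell viability was read by CellTiter-Glo luminescence, medium being phenol-red-free DMEM plus 10% FBS; concentration-response parameters came from normalized, curve-fitted qHTS data.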
KB-3-1 tox = kills parental KB-3-1 adenocarcinoma cells. AID 1347075. 1.4% of 400,000 active. KB-3-1 viability, CellTiter-Glo ATP luminescence, 72 h. Potency, µM (top dose mostly 46.1 µM), hits mostly cytotoxic; also: nearly all actives have a fitted effect of over 60% in size
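Luminescent ATP read-out (CellTiter-Glo) measures survival of drug-naive KB-3-1 cells after 72 h compound exposure at 37 °C. Titration series was screened from lowest to highest concentration, with DMSO vehicle plates as background controls.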
An asterisk follows results filed as active; i = inactive; ? = inconclusive; / = no result shown; [ ] = dose if it differs, or a comment. Calls follow the shape of the dose curve; as a rule, active = well fitted curve in the direction sought with a large enough effect; inconclusive = small, poorly fitted or top-dose-only effect, or another doubt; inactive = no such curve, though single readings can be large; an effect the other way counts as inactive or inconclusive. Unless noted, % is scaled to controls: 0 for no effect and ±100 for the full control effect; potency is read from the fitted curve at half-maximal effect.

SMILES	DT40 TDP1 CPT	TDP1 cell noCPT	HT1080NT lethal	HT1080 IDH1KD tx	KB-V1 cytotox	KB-3-1 tox
CC(C)CCNC(=O)c1ccc2c(c1)N(Cc1ccccc1)C(=O)CS2=O (centres undefined)	21µM*	?	0%	-1%	i	i
COC(=O)c1ccccc1-c1cc(C)cc2c1OC(CNC(=O)c1cnc(C)cn1)C2 (centres undefined)	-12%[9.04 µM]	18µM*	/	/	/	/
CC1=NN(c2ccccc2)C(=O)/C1=C\c1ccc(Oc2ccc([N+](=O)[O-])cc2[N+](=O)[O-])cc1	?	?	21µM*	10µM*	i	i
COc1cccc(C(=O)C2CCCN(Cc3cn(C)nc3-c3ccccc3)C2)c1 (centres undefined)	23µM*	?	-11%	-19%	i	i
CC(C)NS(=O)(=O)c1cc(C(F)(F)F)ccc1/C=C/C(=O)O	?	?	/	/	i	i
Cc1cc(O)c2c(c1O)C(=O)C(O)=C(O)C2=O	8%[9.04 µM]	-20%[9.04 µM]	/	/	/	/
N#Cc1cc2c(nc1SCC(=O)Nc1sc3c(c1C#N)CCC3)CCCCC2	?	-21%	10%	-4%	i	i
CC1CCC(NC(=O)c2cc(C3CC3)nn2-c2ccccc2)CC1 (centres undefined)	?	?	-9%	0%	i	i
O=C1c2cccc3cccc(c23)C(=O)N1c1ccc(O)cc1	-1%	5%	9%	8%	i	i
CCN(CC)c1ncnc2c1cnn2Cc1ccc(Cl)cc1	21µM*	?	-14%	-11%	?	i
COc1cccc(CNS(=O)(=O)c2ccc3c(c2)C(C(C)C)C(=O)N3)c1 (centres undefined)	?	13µM*	/	/	i	?
Cc1cc(C(=O)Nc2cnc3ccccc3c2)ccc1[N+](=O)[O-]	6%	-2%	17%	11%	i	i
CCOc1ccc2oc(C(=O)NC3CCN(Cc4ccccc4)CC3)c(C)c2c1	3.7µM*	5.2µM*	?	?	?	?
CCOc1ccc(Nc2c(S(=O)(=O)c3ccccc3)cnc3ccc(CC)cc23)cc1	?	?	/	/	?	i
COc1ccc(OC)c(CN2CCN(C(=O)c3cccs3)CC2)c1	-10%	-29%	18%	14%	21µM*	i
COc1ccc(SCC(=O)c2cc(C)c(OC(=S)N(C)C)c(C)c2)cc1	21µM*	?	-13%	-15%	i	i
COC(=O)c1cn(C(=O)c2cccc(Br)c2)c2ccccc12	10%	12%	22%	24%	i	i
c1ccc(C(c2ccccc2)N2CCN(Cc3nnnn3C3CCCC3)CC2)cc1	?	16µM*	-17%	-24%	?	i
CC(C)[C@H](NC(=O)N1CC(=O)Nc2ccccc21)C(=O)N1CCC(C(=O)O)CC1	5%	33%	-2%	-1%	i	i
COc1ccc(NC(=O)N2CCC(CO)(CC3CCCCO3)CC2)c(OC)c1 (centres undefined)	-4%	6%	-2%	3%	i	i
C/C(CCc1ccc2c(c1)OCO2)=N\N=C1\NC(=O)CC(C(=O)Nc2ccccc2F)S1 (centres undefined)	-9%	-17%	0%	5%	i	i
CN(C)CC(C(=O)c1ccccc1)c1ccccc1 (centres undefined)	1.2µM*	1.5µM*	-3%	13µM*	?	?
COc1ccc(S(=O)(=O)NNC(=O)Nc2ccc(F)cc2F)c(OC)c1	-18%	-18%	-3%	12%	i	i
N#Cc1ccc(COn2nnc3ccccc32)cc1	2%	-21%	11%	-4%	i	i
Clc1cccc(-c2noc3ncnc(NC4CCCCC4)c23)c1	21µM*	26µM*	/	/	i	i
SMILES	DT40 TDP1 CPT	TDP1 cell noCPT	HT1080NT lethal	HT1080 IDH1KD tx	KB-V1 cytotox	KB-3-1 tox
COc1ccc(CCNC(=O)CCn2c(=O)c3cccn3c3ccc(F)cc32)c(OC)c1OC	13µM*	8.2µM*	1%	6%	i	i
COc1ccc(NC(=O)c2cc3c(=O)n(Cc4cccs4)ccc3nc2C)cc1	?	?	/	/	i	i
CCn1cc(/C=C/C(=O)NCc2c(C)nn(C)c2C)cn1	-19%	-27%	1%	1%	i	i
CN(CC(=O)N(C)CC(=O)Nc1c(Cl)cccc1Cl)Cc1ccc(Br)s1	-28%	?	-4%	3%	i	i
O=C(N/N=C/c1cc([N+](=O)[O-])ccc1O)c1ccncc1	?	?	?	-8%	?	i
CC(OC(=O)c1ccc(Cl)nc1)C(=O)NCc1ccc2c(c1)OCO2 (centres undefined)	4%	3%	-2%	-2%	i	i
Cc1ccc(S(=O)(=O)CCC(=O)N2CCc3ccccc32)cc1	-6%	7%	1%	0%	21µM*	i
CCCCCn1c(CN2CCN(c3cccc(Cl)c3)CC2)nc2c1c(=O)[nH]c(=O)n2C	21µM*	?	?	?	?	23µM*
O=C(Nc1cccc(C(F)(F)F)c1)Oc1ccc(Cl)c2cccnc12	23µM*	18µM*	16µM*	15µM*	i	?
O=C(COC(=O)c1ccc[nH]c1=O)NCCc1ccc(F)cc1	0%	17%	10%	10%	i	i
O=c1c2ccccc2cnn1Cc1n[nH]c(=S)n1-c1ccccc1	9%	-16%	16%	4%	i	i
Cc1cccc(NS(=O)(=O)c2ccc3c(c2)Cc2cc(S(=O)(=O)Nc4cccc(C)c4C)ccc2-3)c1C	6.5µM*	5.2µM*	-2%	-3%	?	?
COc1ccc(-c2cc(=O)c3c(OC)c(OC)c(OC)c(OC)c3o2)cc1OC	21µM*	21µM*	-8%	-22%	?	i
O=C(C1CCC(CNS(=O)(=O)c2cccc3cccnc23)CC1)N1CCc2ccccc21 (centres undefined)	?	18µM*	-1%	-24%	i	i
O=C(C1=C(O)C(=O)N(c2nc3ccc(Cl)cc3s2)C1c1ccco1)c1ccco1 (centres undefined)	?	2.3µM*	-2%	-6%	?	i
CC(C)(C)NC(=O)C(c1ccnc2ccccc12)n1c(=O)c(-c2cc3ccccc3[nH]2)nc2ccccc21 (centres undefined)	?	18µM*	21µM*	23µM*	?	?
CSc1cccc(NC(=O)c2ccc3c(c2)CCCN3S(C)(=O)=O)c1	16µM*	?	/	/	?	i
O=C(/C=C/c1ccc(NC(=O)c2ccccc2-c2ccccc2C(=O)O)cc1)c1ccccc1	-19%	?	?	?	i	i
